In PubChem BioAssay (NCI):
About 83,000 compounds went through this panel and 20% of them were active in at least one assay; those are over-represented in the sample as a whole.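 Method: cells in 96-well plates; compound added at one concentration; 48 h incubation; percent growth measured; values under 10 scored active.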 Values without a mark were called inactive. Calls of active or inactive are those of the source.

Columns and labels:
Assay in all cases: NCI-60 one-dose screen, 48 h (100 = growth as untreated, 0 = no growth, -100 = all killed)
Settings in all cases: 10 µM unless noted
NCI-H23 lung = system: NCI-H23 lung
NCI-H226 lung = system: NCI-H226 lung
NCI-H322M lung = system: NCI-H322M lung
HOP-62 NSCLC = system: HOP-62 NSCLC
NCI-H460 lung = system: NCI-H460 lung
HOP-92 NSCLC = system: HOP-92 NSCLC
NCI-H522 lung = system: NCI-H522 lung
A549/ATCC NSCLC = system: A549/ATCC NSCLC
786-0 renal = system: 786-0 renal
COLO 205 colon = system: COLO 205 colon
DU-145 prostate = system: DU-145 prostate
K-562 leukemia = system: K-562 leukemia
MALME-3M melanoma = system: MALME-3M melanoma
MDA-MB-231 breast = system: MDA-MB-231 breast
RXF 393 renal = system: RXF 393 renal
SF-268 CNS = system: SF-268 CNS
SF-295 CNS = system: SF-295 CNS
SF-539 CNS = system: SF-539 CNS
UACC-257 melanoma = system: UACC-257 melanoma
M14 melanoma = system: M14 melanoma

Row | Compound | growth (NCI-H23 lung) | growth (NCI-H226 lung) | growth (NCI-H322M lung) | growth (HOP-62 NSCLC) | growth (NCI-H460 lung) | growth (HOP-92 NSCLC) | growth (NCI-H522 lung) | growth (A549/ATCC NSCLC) | growth (786-0 renal) | growth (COLO 205 colon) | growth (DU-145 prostate) | growth (K-562 leukemia) | growth (MALME-3M melanoma) | growth (MDA-MB-231 breast) | growth (RXF 393 renal) | growth (SF-268 CNS) | growth (SF-295 CNS) | growth (SF-539 CNS) | growth (UACC-257 melanoma) | growth (M14 melanoma)
1 | CC(C)(C)c1cc(/C=N\NC(=O)/C=C/C=C/c2ccc3c(c2)OCO3)c(O)c(C(C)(C)C)c1 | 90.5% | 75.9% | 63.5% | 66.8% | 39.6% | 88.5% | 80.1% | 87.5% | 85.4% | 94% | 56% | 59.9% | 71.3% | 79% | 94.6% | 67.4% | 92.9% | 87.5% | 88% | 73.3%
2 | CON1C(=O)CC[C@]2(C)[C@H]3CC[C@@H]4C([C@@]5(C)CCC(=O)O5)CC[C@@]4(C)[C@]3(C)CC[C@H]2C1(C)C (stereo not given in full) | 95.6% | 94.9% | 108% | 98.4% | 103% | 95.3% | 85.9% | 102% | 100% | 124% | 107% | 83% | 105% | 96.5% | 98% | 97.4% | 104% | 99.8% | 107% | 97%
3 | Cn1cc(-c2nonc2-c2cn(C)c3ccc(F)cc23)c2cc(F)ccc21 | 67.6% | 51.3% | 97.3% | 45.6% | 49.9% | 66% | 22% | 47.9% | 85.7% | 62.4% | 81.1% | 12.6% | 49.5% | 82.3% | 46.7% | 71.3% | 56.4% | 66.1% | 71.7% | 31.4%
4 | O=C(/C=C/c1ccccc1)c1ccc(O)c(CN2CCN(c3cc4c(cc3F)c(=O)c(C(=O)O)cn4C3CC3)CC2)c1 | 34.4% | 40.4% | 22.7% | 25.1% | 34.7% | -5.65% (active) | 1.49% (active) | 17.6% | 23.9% | 89.8% | 31.3% | 16.7% | 18.9% | 33.3% | 17.4% | 28.1% | 4.62% (active) | 10.3% | 31.7% | 27.9%
5 | CCCCn1c(-c2ccc(C(=O)O/N=C(\N)c3ccc4c(c3)OCO4)cc2)nc(-c2ccccc2)c1-c1ccccc1 | 35.3% | 49.9% | 66.6% | 79.7% | 0.397% (active) | 17.4% | -37.1% (active) | 15.7% | 41.9% | 57.5% | 46.4% | -5.48% (active) | 55.6% | 33.1% | 34.7% | 29.4% | 61.4% | 58.1% | 79.9% | 54.1%
6 | O=C(/C=C/c1cccc(Cl)c1)c1ccc(O)c(CN2CCN(c3cc4c(cc3F)c(=O)c(C(=O)O)cn4C3CC3)CC2)c1 | 56.4% | 62% | 37.8% | 37.2% | 44% | 21.8% | 17.3% | 25.8% | 33.6% | 136% | 34.6% | 20.4% | 44.1% | 70.5% | 39.5% | 36.9% | 43.5% | 40.9% | 80.5% | 43%
7 | Cc1ccc2oc(=O)cc(C3c4ccc([nH]4)C(c4cc(=O)oc5ccc(C)cc45)c4ccc([nH]4)C(c4cc(=O)oc5ccc(C)cc45)c4ccc([nH]4)C(c4cc(=O)oc5ccc(C)cc45)c4ccc3[nH]4)c2c1 (stereo not given) | -53.2% (active) | -39.2% (active) | -10.2% (active) | -68.2% (active) | -66.4% (active) | -24.1% (active) | -63.5% (active) | -24.6% (active) | -58.9% (active) | -80.6% (active) | -46.3% (active) | -26% (active) | -35.1% (active) | -53.8% (active) | -87.3% (active) | -39.5% (active) | -78.2% (active) | -75.1% (active) | -67.7% (active) | -71.9% (active)
